{"source": "PubChem BioAssay AID1117359", "about": "(Southern Research Institute, 2015)", "note": "Hit rate of the full screen: of about 1,500 compounds, about 460 (31%) were called active. The list is a sample of the results. Entries with a potency or affinity are not part of this list. Values without a mark were called inactive.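 How the source made its calls: active means viability at or below 80% at any tested concentration, marking the compound as toxic; inactive means the rest.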"}
{"test": "viability loss in THP-1 monocytes – THP-1 cells, cytotoxicity control for Vif-APOBEC3G degradation inhibitor project, dose response (AID 1117359)", "conditions": "THP-1 viability, CellTiter-Glo luminescence, 72 h; series mostly up to 40 µM; viability: at the top concentration", "units": {"viability": "%"}}
{"smiles": "Cc1cc(=O)nc2c3ccccc3n(C(C)C(=O)NCCC(C)C)n12", "note": "(stereo unspecified)", "viability": 94}
{"smiles": "Cc1cc(C)cc(N(CCC#N)C(=O)CSc2nc3nc(C)cc(C)n3n2)c1", "viability": 86.5}
{"smiles": "Cc1ccc(OCc2ccc(C(=O)NN)o2)cc1C", "viability": 89.7}
{"smiles": "Cc1c(NC(=O)COC(=O)c2ccccc2Cl)c(=O)n(-c2ccccc2)n1C", "viability": 103}
{"smiles": "NC(=O)c1ccc(NC(=O)CSc2nc3ccccc3c(=O)n2CCCN2CCOCC2)cc1", "viability": 95.7}
{"smiles": "O=C(NC1CCCCC1)C(c1ccc(Cl)cc1)N(C(=O)c1ccccn1)c1cccnc1", "note": "(stereo unspecified)", "viability": 102}
{"smiles": "Cc1ccccc1Cn1cc(NC(=O)c2cc(C3CC3)on2)cn1", "viability": 91.4}
{"smiles": "O=C(c1cccc(S(=O)(=O)N2CCCC2)c1)N1CCOCC1", "viability": 101}
{"smiles": "COc1ccc(NC(=S)N(CCCN2CCCC2)Cc2ccco2)cc1", "viability": 94.6}
{"smiles": "CCOC(=O)C1(Cc2ccc(OC)cc2)CCN(C(=O)c2cccc3nccnc23)CC1", "viability": 99.2}
{"smiles": "CCOc1ccc(-n2c(C)nc(O)c2N=Nc2ccccc2)cc1", "viability": 94.9}
{"smiles": "COc1cccc(NC(=O)Nc2nnc(N3C(C)CCCC3C)s2)c1", "note": "(stereo unspecified)", "viability": 93.2}
{"smiles": "O=C1N=C(N2CCN(c3ccccc3)CC2)S/C1=C\\c1ccco1", "viability": 86.3}
{"smiles": "CCCCn1c(N)c(N(CCOC)C(=O)c2cc(-c3ccco3)nc3ccccc23)c(=O)[nH]c1=O", "viability": 101}
{"smiles": "CCOc1ccc(/C=C2\\SC(=S)N(CCC(=O)O)C2=O)cc1", "viability": 100}
{"smiles": "C=CCOc1ccc(/C=C2\\SC(=S)N(CCC(=O)O)C2=O)cc1", "viability": 108}
{"smiles": "CN(CCC#N)C(=O)COC(=O)c1c2c(nc3ccccc13)/C(=C\\c1ccco1)CC2", "viability": 83}
{"smiles": "COc1ccccc1C(C#N)N1N=C(C)CC1(C)C", "note": "(stereo unspecified)", "viability": 107}
{"smiles": "CCCN(CC(=O)Nc1ccccc1C)C(=O)COC(=O)c1cnc(C)cn1", "viability": 105}
{"smiles": "O=C(COc1ccccc1C(=O)O)Nc1ccc(SC(F)F)cc1", "viability": 102}
{"smiles": "COc1ccccc1NC(=O)COC(=O)c1cc2c(s1)CCC2", "viability": 81}
{"smiles": "CN(C)CCCN(CCCN(C)C)C(=S)Nc1ccc(S(=O)(=O)N2CCOCC2)cc1", "viability": 96.8}
{"smiles": "CCNc1ccc(Br)cc(C(=O)/C=C/c2ccc(Cl)cc2)c1=O", "viability": 83.2}
{"smiles": "CNc1ccc(Br)cc(C(=O)/C=C/c2ccc(OC)cc2)c1=O", "viability": 89}
{"smiles": "COc1ccc(Br)c(C(=O)NC(C)(C)CO)c1", "viability": 97.4}
{"smiles": "O=C(CCc1ccccc1)NNC(=S)NCCc1ccccc1", "viability": 82}
{"smiles": "O=C1CCCCC1Oc1ccc2ccc(=O)oc2c1", "note": "(stereo unspecified)", "viability": 119}
{"smiles": "Cc1ccc(OCCC(=O)OCC(=O)c2ccc3c(c2)NC(=O)CO3)cc1", "viability": 121}
{"smiles": "Oc1ccc(/C=N/N2CCCCC2)c(O)c1O", "viability": 111}
{"smiles": "Oc1ccc(/C=N/N2CCOCC2)c(O)c1O", "viability": 90.6}
{"smiles": "CN=c1scc(C)n1/N=C/c1ccc(O)c(O)c1O", "outcome": "inactive"}
